Source: PubChem BioAssay AID463173 (ICCB-Longwood Screening Facility, Harvard Medical School, 2010)
Out of some 52,000 compounds screened, about 4,300 (8.3%) were called active. This excerpt belongs to a sample that is enriched for actives. Values without a mark were called inactive. Cut-off read from the data, not from the text of the source: active = survival mostly below about 52% (no sharp cut-off); inactive = mostly above about 56%.

Test system: DeltatarO mutant
Test: S. aureus survival, RN4220 and DeltatarO strains – OD600, teichoic acid synthesis inhibitors, primary screen (AID 463173)
Details: S. aureus RN4220 wild type/DeltatarO growth, OD600, 18 h, stronger effect = lower value, screened at 18.75 µg/mL (by protocol)

Row | SMILES | survival
1 | COc1ccc(NC(=O)CC2C(=O)N(c3ccc(OC)cc3)C(=O)N2Cc2ccc(OC)c(OC)c2)cc1 (stereo not drawn) | 131%
2 | C#CCSc1nc2sc3c(c2c(=O)n1Cc1ccccc1)CCCC3 | 33% (active)
3 | COC(=O)c1ccc(NC(=O)CN(Cc2ccccc2)S(=O)(=O)c2ccc(C)cc2)cc1 | 42% (active)
4 | O=C(Nc1cc2c(cc1C(=O)c1ccccc1Cl)OCCO2)c1ccc(Br)cc1 | 66%
5 | COc1ccc(C(=O)c2cn(Cc3ccc(F)cc3)c3ccc(C)cc3c2=O)cc1 | 24% (active)
6 | CCOc1ccc(NS(=O)(=O)c2ccc3nc(-c4ccccc4)[nH]c3c2)cc1 | 64%
7 | Cc1cc(Nc2ccccc2F)n2nc(Cc3ccc(Cl)cc3)nc2n1 | 44% (active)
8 | CCOC(=O)Cn1c(=O)c2c(nc(N3CCOCC3)n2Cc2ccccc2)n(C)c1=O | 43% (active)
9 | Cc1ccc2sc(-c3ccc(N)cc3)nc2c1 | 12% (active)
10 | CCC(C)NC(=O)CSc1nc2cc3c(cc2c(=O)n1CCCCCC(=O)NCc1ccc(OC)cc1)OCO3 (stereo not drawn) | 76%
11 | COc1ccc(OC)c(-c2noc(N3CCN(c4cc(C)ccc4C)CC3)n2)c1 | 87%
12 | COc1cccc(N2C(=O)C(CC(=O)Nc3cccc(F)c3)N(C(C)C)C2=O)c1 (stereo not drawn) | 94%
13 | CCn1c(C(=O)NCc2ccc(OC(C)C)cc2)cc2oc3ccccc3c21 | 33% (active)
14 | Cc1ccc(CSCCNC(=O)CN(c2cccc(C)c2C)S(=O)(=O)c2ccccc2)cc1 | 52%
15 | Cc1ccc(C2CCN(C(=O)Nc3ccc(Cl)cc3)C2)cc1 (stereo not drawn) | 81%
16 | Cc1ccc(C(=O)NCC(c2ccco2)S(=O)(=O)c2cccs2)cc1C (stereo not drawn) | 102%
17 | COc1ccc(-c2nc(CN3CCC(C(=O)NCCCN4CCN(c5ccccc5F)CC4)CC3)c(C)o2)cc1OC | 70%
18 | COc1ccc(NC(=O)CCn2nc(-c3ccccc3OC)c3c(C)cc(C)nc32)cc1 | 70%
19 | O=C(Nc1ccc2nc(SCC(=O)N3CCCC3)sc2c1)c1cccc(Cl)c1 | 52%
20 | O=C(CC1(O)C(=O)N(CCc2ccccc2)c2ccc(Br)cc21)c1ccc(F)cc1 (stereo not drawn) | 55%
21 | COc1cccc(C(=O)Nc2ccc(C(=O)OCc3cc(=O)n4nc(C5CC5)sc4n3)cc2)c1 | 79%
22 | COc1ccc(NC(=O)c2c(NC(=O)COc3ccccc3)sc3c2CCCCC3)cc1 | 72%

Row | SMILES | survival
23 | Cc1nn(-c2ccccc2)c(=O)c2ccccc12 | 92%
24 | CCS(=O)(=O)c1ncc(N(Cc2ccco2)Cc2sccc2C)c(C(=O)Nc2ccc(C)cc2C)n1 | 53% (active)
25 | COc1cc(OC)cc(C(=O)Nc2ccc3nc(N4CCC(C)CC4)cc(C)c3c2)c1 | 51%
26 | COc1ccc(-c2cc(C(F)(F)F)n3nc(C(=O)Nc4cccc(C(F)(F)F)c4)c(Br)c3n2)cc1 | 73%
27 | COC(=O)c1sc(-c2ccccc2)cc1NC(=O)c1cccc(Cl)c1 | 34% (active)
28 | COc1ccc(C2C(C(=O)Nc3ccccc3)=C(C)Nc3c(C(=O)Nc4ccccc4)cnn32)cc1 (stereo not drawn) | 126%
29 | CCn1c(=O)c2cc(C(=O)NCCCN(C)Cc3ccccc3)sc2c2ccccc21 | 106%
30 | O=C(Nc1cccc(C(F)(F)F)c1)c1cccs1 | 95%
31 | CCC(C)Nc1ncnc2c1cnn2-c1ccc(F)cc1 (stereo not drawn) | 72%
32 | Cc1nn(-c2ccccc2)c2sc(C(=O)N(Cc3ccco3)C(C)C(=O)NC3CCCCC3)cc12 (stereo not drawn) | 60% (active)
33 | Cc1cc2ncn(S(=O)(=O)c3ccc(S(N)(=O)=O)cc3)c2cc1C | 84%
34 | O=C(CCCn1c(=O)c2cccn2c2ccc(F)cc21)NCCc1ccccc1 | 47% (active)
35 | CCC1CCCCN1C(=O)CSc1nnc(-c2ccc(OC)c(OC)c2)o1 (stereo not drawn) | 71%
36 | COc1ccc(S(=O)(=O)N2CCN(Cc3nc4ccc(C)cc4o3)CC2)cc1 | 84%
37 | CCOc1ccccc1NC(=O)N1c2ccccc2Sc2ccccc21 | 55%
38 | Cc1nn2c(-c3ccco3)ccnc2c1-c1ccc(F)cc1 | 90%
39 | Cc1ccccc1OCC(=O)Nc1nnc(S(=O)(=O)N(C)c2ccccc2)s1 | 67%
40 | Cc1ccc(S(=O)(=O)c2nc(-c3cccs3)oc2N2CCC(C)CC2)cc1 | 8% (active)
41 | CCn1c2ccccc2c2cc(NC(=O)COc3ccc(C)cc3C)ccc21 | -5% (active)
42 | CCCCn1c(NCc2ccc(OC)cc2O)nc2ccccc21 | 66%
43 | Cc1ccc2c(c1)N(CCC(=O)NCc1ccc(F)cc1)C(=O)CO2 | 62%
44 | CCN(CC)CCCNC(=O)c1ccc2c(=O)n(CCc3ccccc3)c(=O)[nH]c2c1 | 82%

Row | SMILES | survival
45 | CCOc1ccccc1NC(=O)c1cc2c(=O)[nH]c3ccccc3c2s1 | 60%
46 | O=C(Oc1ccccc1Cl)c1cc(-c2ccc3c(c2)OCCO3)on1 | -2% (active)
47 | CCN(c1ccccc1)c1nnc(NC(=O)Nc2ccc(Br)c(C)c2)s1 | 89%
48 | O=C(CSc1nccn1Cc1ccc(Cl)cc1)NC1CCCC1 | 83%
49 | COc1ccc2oc(=O)c(-c3nnc(-c4ccccc4)o3)cc2c1 | 69%
50 | Cc1ccc(C(=O)CC2(O)C(=O)N(CCc3ccccc3)c3ccc(Cl)cc32)cc1 (stereo not drawn) | 17% (active)
51 | Cc1cc2nn(-c3ccc(F)cc3)nc2cc1NC(=O)c1cc(Cl)ccc1Cl | 141%
52 | O=C(C1CCC(CNS(=O)(=O)c2ccc(Br)s2)CC1)N1CCN(c2ccc(F)cc2)CC1 (stereo not drawn) | 74%
53 | COC(=O)c1ccccc1NC(=O)NCCc1c(C)nn(C)c1C | 86%
54 | CCn1c2c(c(=O)n3ncc(C(=O)Nc4ccc(F)c(Cl)c4)c13)CN(Cc1ccc(OC)cc1)CC2 | 17% (active)
55 | CN(CCCNC(=O)Cn1ncc2c([nH]c3ccccc32)c1=O)Cc1ccccc1 | 100%
56 | CCC1=Nc2cc(C(=O)NCc3ccc(C)cc3)ccc2Sc2ccc(C)cc21 | 78%
57 | Cc1nc2sc(C)c(C)n2c(=O)c1S(=O)(=O)N1CCN(c2ccccc2F)CC1 | 68%
58 | Cc1cccc(N2CCN(C(=O)c3ccc4c(c3)N(Cc3ccccc3)C(=O)c3ccccc3S4(=O)=O)CC2C)c1 (stereo not drawn) | 63%
59 | CCn1cc(C(=O)N2CCN(c3ccc(OC)cc3)CC2)c(=O)c2cc(S(=O)(=O)N(C)C3CCCCC3)ccc21 | 122%
60 | COc1ccc(CCNS(=O)(=O)c2cc(-c3onc(C)c3C)ccc2OC)cc1OC | -1% (active)
61 | CC(C)Cn1cc(NC(=O)N2CCN(c3cccc(C(F)(F)F)c3)CC2)c2ccccc2c1=O | 77%
62 | CSc1ncc(C(=O)NCc2ccccc2)c(-c2ccccc2)n1 | 37% (active)
63 | CCc1ccc(NC(=O)NCCc2c(C)nn(C)c2C)cc1 | 72%
64 | CCCCN(C)C(=O)CN1C(=O)CCn2nc(-c3cn(C)c4ccccc34)cc21 | 117%
65 | COc1ccc(OCCn2c(C3CC(=O)N(c4ccc(F)cc4)C3)nc3ccccc32)cc1 (stereo not drawn) | 59% (active)
66 | COc1ccc(CCNC(=O)Cn2nc(-c3ccc(Cl)cc3)ccc2=O)cc1OC | 75%

Row | SMILES | survival
67 | O=C(CSc1nnc(-c2cccc(Cl)c2)o1)N1CCc2ccccc21 | 85%
68 | COc1ccc(N2CCN(C(=O)c3cc4cc5ccc(Cl)cc5nc4o3)CC2)cc1 | 86%
69 | Cc1ccc(S(=O)(=O)Nc2ccc3c(c2)CCCN3C(=O)c2cccs2)cc1 | 75%
70 | Cc1ccc(NS(=O)(=O)c2ccc3c(c2)[C@H]2C=CC[C@H]2[C@@H](c2ccc(F)cc2)N3)cc1C | 58%
71 | CCn1c(CNC(=O)C23CC4CC(CC(C4)C2)C3)nnc1SCC(=O)Nc1ccccc1 | 66%
72 | CCOc1ccc(-c2cc(NC(=O)Nc3ccc(Cl)cc3)c(C(=O)OC)s2)cc1 | 101%
73 | CCOc1ccccc1CNC(=O)c1ccc2nc(Cc3ccc(OC)cc3)oc2c1 | 73%
74 | CCc1cccc(CC)c1-n1nnc2c(sc3nc(C)cc(C)c32)c1=O | 83%
75 | CNS(=O)(=O)c1cn(CC(=O)Nc2ccc(C)cc2C)cc1S(=O)(=O)NC | 117%
76 | Cc1ccc(C)c(N(C)C(=O)CCNC(=O)Cn2cnc3ccccc3c2=O)c1 | 69%
77 | COc1ccc(CCn2c3c(c(=O)[nH]c2=O)C(NC(=O)c2ccc(C(C)(C)C)cc2)(C(F)(F)F)C(=O)N3)cc1OC (stereo not drawn) | 91%
78 | CCOc1ccc(NC(=O)Cn2cc(C(=O)c3ccc(C)cc3)c(=O)c3cc4c(cc32)OCO4)cc1 | 70%
79 | CCS(=O)(=O)c1ccccc1C(=O)N1CCN(c2nc3ccccc3s2)CC1 | 55%
80 | Cc1cc(C)cc(-n2c(SCC(N)=O)nc3c(oc4ccccc43)c2=O)c1 | 97%
81 | COc1cc(CNc2ccc3[nH]c(=O)[nH]c3c2)cc(Cl)c1OCc1ccc(F)cc1 | 76%
82 | COc1ccc(CCN2C(=O)CN(C3CCCCCC3)C(=O)C2c2ccc(C)cc2)cc1OC (stereo not drawn) | 92%
83 | O=C(O)CCn1cnc2sc3c(c2c1=O)CCCC3 | 105%
84 | Cc1c(-c2ccc(Cl)cc2)c(=O)oc2c(CN3CCOCC3)c(O)ccc12 | 82%
85 | CCC(=O)C1=C(c2ccccc2)N(C(=O)CC)n2c(nnc2C2CCCCC2)S1 | 55%
86 | COc1ccccc1C(=O)Nc1ccc(-c2cc(C(F)(F)F)nn2-c2ccccc2)cc1 | 45%
87 | COc1ccc(CNC(=O)c2cc3c(-c4ccccc4F)nn(C)c3s2)cc1 | 61%
88 | CN(C)c1ccc(-c2nc(-c3cccs3)c(-c3cccs3)[nH]2)cc1 | 47% (active)
